According to PubChem BioAssay (Tox21):
Inconclusive results are not listed. Entries that show only a call come without a potency. Calls of active or inactive are those of the source. Calls come from the whole dose curve.

assay: qHTS assay to identify small molecule agonists of the AP-1 signaling pathway - cell viability counter screen (AID 1159525); conditions: ME-180 (cervical carcinoma) AP-1-bla cells viability, ATP luminescence, 5 h; series mostly up to 76.8 µM; note: nearly all actives have a fitted effect of over 55% in size
From the text: National Center for Advancing Translational Sciences [NCATS]
NIH Chemical Genomics Center [NCGC]
U.S. Environmental Protection Agency [EPA]
National Institutes of Environmental Health Sciences [NIEHS]
National Toxicology Program [NTP]
U.S. Food and Drug Administration [FDA]
Activator protein-1 (AP-1), a transcription factor, plays an important role in tumor genesis by regulating genes involved in cell proliferation, differentiation, apoptosis, and angiogenesis. AP-1 activity is induced by a complex network of signaling pathways that involves extracellular signals, such as growth factors. The AP-1 protein complex formed from c-Fos and c-Jun binding to the AP-1 response element results in transcriptional activation of genes containing such elements within their promoter.
Low molecular weight molecules have been discovered and developed to modulate various components of these signaling pathways, for example, MAP kinase inhibitors. However, many points of pathway modulation remain untested due to the lack of chemical probes making this signaling locus of general interest.
Using a beta-lactamase reporter-gene under control of the AP-1 response element, a cell-based assay [CellSensor(TM) AP-1-bla ME-180 developed by Invitrogen Corp.] was used to measure EGF-induced signaling. The Tox21 10K library compounds were measured for their ability to positively modulate the action of EC50 EGF on reporter gene activity. Compounds were screened in a 15-pt titration series in 1536-well format. The cytotoxicity of the Tox21 compound library against this cell line was tested in parallel by measuring the intra cellular ATP content in the same wells.
Tox21 Assay Protocol Summary:
2500 cells/5uL in Opti-MEM medium containing 0.5% dialyzed FBS, 0.1 mM NEAA, 1 mM sodium pyruvate and 10 mM HEPES was dispensed into 1536-well black wall/clear bottom plates using a Multidrop dispenser and cells were cultured at 37 degrees Celsius overnight. Next day 23 nL of compounds dissolved in DMSO, positive controls or DMSO were delivered to each well using a pin tool. The plates were incubated at 37 degrees Celsius for 5 hours. 1 uL of LiveBLAzerTM B/G FRET substrate (Solution A+B+C+D) was added to each well using a Flying Reagent Dispenser. After incubated at room temperature for 2.5 hours the plates were measured on an EnVision plate reader at Excitation 405nm, Emission1=460nm and Emission 2=530nm. The %Activity was determined from the ratio of 460nm/530nm.
After the plates were read for Beta-Lactamase assay on Envision; 3 ul Cell Titer Glo (Promega) was added to measure the cytotoxicity and the plates were then incubated at RT in dark for 30 min. The luminescence was read on ViewLux (Perkin Elmer, Shelton, CT) using 6 sec exposure. ViewLux data was expressed as relative luminescence units.
For primary data analysis, raw plate reads for each titration point were first normalized relative to […] EGF control (100%) and DMSO only wells (basal, 0%).
For primary data analysis for viability assay, raw plate reads for each titration point were first normalized Tetra n-octyl ammonium bromide control (-100%) and DMSO (control, 100%).

Question: For Cc1ccc(Cl)c(N)c1Cl, which Potency is on record?
Answer: The Potency was “inactive”.

Question: With CCC(=O)OC/C=C(\C)CCC=C(C)C as the compound, how does the Potency read?
Answer: Its Potency is “inactive”.

Question: For CCN(CC)c1ccc(C=O)cc1, which Potency is on record?
Answer: The Potency was “inactive”.

Question: Which Potency does the source give for CC(C=O)c1ccccc1 (stereo not given) here?
Answer: The Potency was “inactive”.

Question: With O=C(Cl)c1ccc(Cl)cc1Cl as the compound, how does the Potency read?
Answer: The Potency was “inactive”.

Question: Which Potency does the source give for c1ccc2c(c1)-c1ccc3ccc4cccc5cc-2c1c3c45 here?
Answer: Its Potency is “inactive”.

Question: For Cc1ccc(N=Nc2c(O)ccc3ccccc23)c(C)c1, which Potency is on record?
Answer: The Potency was “inactive”.

Question: For CC1=C(/C=C/C(C)=C/C=C/C(C)=C\C(=O)O)C(C)(C)CCC1, which Potency is on record?
Answer: The Potency was “inactive”.

Question: For CCCC(C)C=O (stereo not given), which Potency is on record?
Answer: The Potency was “inactive”.

Question: Which Potency does the source give for CC(c1cc(C(C)(C)C)cc(C(C)(C)C)c1O)c1cc(C(C)(C)C)cc(C(C)(C)C)c1O here?
Answer: Its Potency is “inactive”.

Question: Which Potency does the source give for S=C1NC=NC2N=CNC12 (stereo not given) here?
Answer: Its Potency is “inactive”.

Question: With O=C(Nc1ccccc1)c1cc(Cl)ccc1O as the compound, how does the Potency read?
Answer: The Potency was “inactive”.

Question: Which Potency does the source give for C=C(C)CCO here?
Answer: Its Potency is “inactive”.

Question: With C=Cc1ccc(O)c(OC)c1 as the compound, how does the Potency read?
Answer: The Potency was “inactive”.

Question: With CC(=O)Nc1ccc(N=Nc2cc(C)ccc2O)cc1 as the compound, how does the Potency read?
Answer: The Potency was “inactive”.

Question: Which Potency does the source give for C/C=C/C(=O)OCC(C)C here?
Answer: The Potency was “inactive”.

Question: Which Potency does the source give for CC(C)C(=O)C(C)C here?
Answer: Its Potency is “inactive”.

Question: With CC/C=C(\C)C=O as the compound, how does the Potency read?
Answer: Its Potency is “inactive”.

Question: Which Potency does the source give for CC1=CC[C@@H](C(C)(C)O)CC1 here?
Answer: The Potency was “inactive”.

Question: Which Potency does the source give for Nc1ccc(Cl)c([N+](=O)[O-])c1 here?
Answer: The Potency was “inactive”.

Question: For CCSCC, which Potency is on record?
Answer: Its Potency is “inactive”.

Question: For C=CC(=O)O[C@H]1C[C@@H]2CC[C@@]1(C)C2(C)C, which Potency is on record?
Answer: Its Potency is “inactive”.

Question: For O=c1cc[nH]cc1, which Potency is on record?
Answer: The Potency was “inactive”.

Question: Which Potency does the source give for C=C1CC[C@H]2O[C@]2(C)CC[C@@H]2[C@@H]1CC2(C)C here?
Answer: Its Potency is “inactive”.

Question: With C/C(=C\c1ccc(C(=O)O)cc1)c1ccc2c(c1)C(C)(C)CCC2(C)C as the compound, how does the Potency read?
Answer: Its Potency is “inactive”.

Question: For [Cl][Dy]([Cl])[Cl], which Potency is on record?
Answer: Its Potency is “inactive”.

Question: Which Potency does the source give for CN1CCN(CCCN2c3ccccc3Sc3ccc(Cl)cc32)CC1 here?
Answer: Its Potency is “inactive”.

Question: For CCc1cccc(C)c1N(C(=O)C(=O)O)C(C)COC (stereo not given), which Potency is on record?
Answer: The Potency was “inactive”.

Question: For Cc1ccc2n[nH]nc2c1, which Potency is on record?
Answer: Its Potency is “inactive”.

Question: For CC(=O)[C@]1(O)Cc2c(O)c3c(c(O)c2[C@@H](O[C@H]2C[C@H](N)[C@H](O)[C@H](C)O2)C1)C(=O)c1ccccc1C3=O, which Potency is on record?
Answer: The Potency was “inactive”.

Question: Which Potency does the source give for C=CCc1cc(S(=O)(=O)c2ccc(O)c(CC=C)c2)ccc1O here?
Answer: The Potency was “inactive”.

Question: Which Potency does the source give for Clc1cccc(Cl)n1 here?
Answer: The Potency was “inactive”.

Question: With NCc1ccco1 as the compound, how does the Potency read?
Answer: Its Potency is “inactive”.

Question: Which Potency does the source give for Cc1c[nH]c(=O)[nH]c1=O here?
Answer: The Potency was “inactive”.

Question: For CCC(O)CO (stereo not given), which Potency is on record?
Answer: Its Potency is “inactive”.

Question: Which viability change, negative = cytotoxic does the source give for CCCCNc1ccc(NCCCC)c2c1C(=O)c1ccccc1C2=O here?
Answer: Its viability change, negative = cytotoxic is -8.5% [at 15.8 µM] (inactive).

Question: For c1ccc(C[P+](c2ccccc2)(c2ccccc2)c2ccccc2)cc1, which Potency is on record?
Answer: Its Potency is “inactive”.

Question: With COC(=O)c1ccc([N+](=O)[O-])cc1 as the compound, how does the Potency read?
Answer: The Potency was “inactive”.

Question: With CC(C)c1ccc2sc3ccccc3c(=O)c2c1 as the compound, how does the Potency read?
Answer: The Potency was “inactive”.

Question: Which Potency does the source give for CCOC=C(C(=O)OCC)C(=O)OCC here?
Answer: The Potency was “inactive”.
